# Data taken from PubChem BioAssay AID1345085 (National Center for Advancing Translational Sciences (NCATS), 2018).
# Results filed as inconclusive are left out. Calls of active or inactive are those of the source. The call rests on the fitted dose curve; in most records, active means well fitted cell-killing curve with a large enough effect; inconclusive means small, poorly fitted or top-dose-only effect, or effect the other way; inactive means no such curve, though single readings can be large or run the other way.
# Test system: Hek293T
# Experiment: Confirmatory qHTS for gynecologic anti-cancer compounds from libraries of approved drugs and bioactive compounds; further: nearly all actives have a fitted effect of over 55% in size
# Details: gynecologic cancer cell panel viability, ATPlite luminescence, 48 h; series mostly up to 57.6 µM
# Outline: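 ATP-based luminescent viability (ATPlite) after 48 h drug treatment at 37 °C, 5% CO2, across 57.5 uM–0.977 nM in 1:3 steps. Cells seeded at 1,000 per well 16 h beforehand; IC50 values computed, HEK 293T as selectivity control.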
# Potency means the concentration at half of the fitted maximal effect.
row,SMILES,Potency
1,O=c1[nH]c(=O)n([C@H]2C[C@H](O)[C@@H](CO)O2)cc1F,1370 nM (active)
2,CN1CCN(Cc2ccc(NC(=O)Nc3ccc(Oc4cc(NC(=O)C5CC5)ncn4)cc3)cc2C(F)(F)F)CC1,7690 nM (active)
3,CC[C@@]1(O)C(=O)OCc2c1cc1n(c2=O)Cc2c-1nc1ccccc1c2/C=N/OC(C)(C)C,172 nM (active)
4,CCN1CCN(Cc2ccc(-c3cc4c(NC(C)c5ccccc5)ncnc4[nH]3)cc2)CC1 (stereo unspecified),27300 nM (active)
5,CC1=C(CO)C(=O)O[C@@H]([C@@H](C)[C@H]2CC[C@H]3[C@@H]4C[C@H]5O[C@]56[C@@H](O)C=CC(=O)[C@]6(C)[C@H]4CC[C@]23C)C1,2370 nM (active)
6,CCC1C(=O)N(C)c2cnc(Nc3ccc(C(=O)NC4CCC(N5CCN(CC6CC6)CC5)CC4)cc3OC)nc2N1C(C)C (stereo unspecified),61.1 nM (active)
7,NC(=O)c1cnc(-c2ccc(C3(N)CCC3)cc2)c(-c2ccccc2)c1,21700 nM (active)
8,Cc1ccc(C(=O)Nc2ccc(CN3CCN(C)CC3)c(C(F)(F)F)c2)cc1C#Cc1cnc2cccnn12,17200 nM (active)
9,CC(=O)c1cnc2ccc(-c3cc(Cl)c(O)c(Cl)c3)nc2c1NC1CCC(CN(C)C)CC1 (stereo unspecified),35.2 nM (active)
10,Cc1nc(Nc2n[nH]c3c2CN(C(=O)NC(CN(C)C)c2ccccc2)C3(C)C)c2sccc2n1 (stereo unspecified),9680 nM (active)
11,CC(C)c1nn(-c2c(Cl)cccc2Cl)c2nc(Cc3ccc(OCCO)cc3)[nH]c(=O)c12,30.6 nM (active)
12,Cc1ccc(C(=O)N(CCCN)C(c2nc3cc(Cl)ccc3c(=O)n2Cc2ccccc2)C(C)C)cc1 (stereo unspecified),6.1 nM (active)
13,CN(C)C(CCOc1cccc2ccccc12)c1ccccc1 (stereo unspecified),inactive
14,NC(=O)c1ccc2nc(-c3ccc(Oc4ccc(Cl)cc4)cc3)[nH]c2c1,21.7 nM (active)
15,Nc1ccccc1NC(=O)c1ccc(CNC(=O)OCc2cccnc2)cc1,inactive
16,CO[C@@]12[C@H](COC(N)=O)C3=C(C(=O)C(C)=C(N)C3=O)N1C[C@@H]1N[C@@H]12,inactive
17,CCc1cccc(CC)c1NC(=O)N1Cc2[nH]nc(NC(=O)c3ccc(N4CCN(C)CC4)cc3)c2C1,inactive
18,CC[C@H](CC#N)OC(=O)N[C@@H](C)c1cccc(NC(=O)Nc2ccc(-c3cnco3)c(OC)c2)c1,76.9 nM (active)

row,SMILES,Potency
1,CCCCc1oc2ccccc2c1C(=O)c1cc(I)c(OCCN(CC)CC)c(I)c1,79400 nM (active)
2,C1CCC(C(CC2CCCCN2)C2CCCCC2)CC1 (stereo unspecified),27300 nM (active)
3,CCN(CC)CCNC(=O)c1c(C)[nH]c(/C=C2\C(=O)Nc3ccc(F)cc32)c1C,31600 nM (active)
4,CCS(=O)(=O)N1CCN(c2ccc(Nc3ncc(C(N)=O)c(NC4CC4)n3)cc2)CC1,17200 nM (active)
5,Cc1cc(Nc2nc(N[C@@H](C)c3ncc(F)cn3)ncc2Cl)n[nH]1,inactive
6,CN(C)C1CCN(C(=O)c2ccc(NC(=O)Nc3nc(N4CCOCC4)nc(N4CCOCC4)n3)cc2)CC1,485 nM (active)
7,CN(c1nccc(=O)[nH]1)C1CCN(c2nc3ccccc3n2Cc2ccc(F)cc2)CC1,inactive
8,COc1ccc(-c2nc3ccc(C4=NNC(=O)CC4C)cc3[nH]2)cc1 (stereo unspecified),2170 nM (active)
9,CC[C@@]1(O)C(=O)OCc2c1cc1n(c2=O)Cc2cc3c(CN(C)C)c(O)ccc3nc2-1,3430 nM (active)
10,CS(=O)(=O)c1ccc(-c2cnc(N)c(C(=O)Nc3ccccc3)n2)cc1,inactive
11,CN(Cc1cnc2nc(N)nc(N)c2n1)c1ccc(C(=O)N[C@@H](CCC(=O)O)C(=O)O)cc1,109 nM (active)
12,COc1cc2c(c(OC)c1OC)-c1ccc(OC)c(=O)cc1[C@@H](NC(C)=O)CC2,inactive
13,CN(NC(=O)CC(=O)NN(C)C(=S)c1ccccc1)C(=S)c1ccccc1,61.1 nM (active)
14,C[C@@]1(C(=O)Nc2ccc(F)nc2)CCCN1c1nc(Nc2cc(C3CC3)[nH]n2)c2cccn2n1,inactive
15,Cc1c(C)n(Cc2ccc(-c3ccccc3C(=O)O)cc2)c2ccc(C(=O)N[C@@H](C)c3ccc([N+](=O)[O-])cc3)cc12,inactive
16,CC(C)Oc1ccc(C(=O)NC(CNC(=O)CN(C)C)Cc2ccc(-c3cn4cccc(C(C)O)c4n3)cc2)cc1Cl (stereo unspecified),inactive
17,NCCOc1cc(C(=O)Nc2cc(OCCN)c3ccccc3n2)nc(C(=O)Nc2cc(OCCN)c3ccccc3n2)c1,inactive
18,COCCOc1nc(-c2ccc(Cl)c(Cl)c2)n(-c2ccc(NC(=O)CCl)cc2)n1,12200 nM (active)
